Measurements as given in PubChem BioAssay (NCI).
About 83,000 compounds went through this panel and 20% of them were active in at least one assay; those are over-represented in the sample as a whole.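 Testing used 96-well plates and a 48-hour single-concentration exposure. Example: -40 means 40% of the starting cells died.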 Unmarked numbers belong to inactive results. Activity calls are given as the source filed them. The calls were made as follows: active = growth percent below 10; inactive = the rest.

Experiments:
Experiment in all cases: NCI-60 one-dose screen, 48 h (100 = growth as untreated, 0 = no growth, -100 = all killed)
Conditions in all cases: 10 µM unless noted
SK-MEL-2 melanoma = system: SK-MEL-2 melanoma
SN12C renal = system: SN12C renal
UO-31 renal = system: UO-31 renal
TK-10 renal = system: TK-10 renal
CAKI-1 renal = system: CAKI-1 renal
A498 renal = system: A498 renal
CCRF-CEM leukemia = system: CCRF-CEM leukemia
MOLT-4 leukemia = system: MOLT-4 leukemia
ACHN renal = system: ACHN renal

| SMILES | growth (SK-MEL-2 melanoma) | growth (SN12C renal) | growth (UO-31 renal) | growth (TK-10 renal) | growth (CAKI-1 renal) | growth (A498 renal) | growth (CCRF-CEM leukemia) | growth (MOLT-4 leukemia) | growth (ACHN renal) |
| --- | --- | --- | --- | --- | --- | --- | --- | --- | --- |
| COc1nc2ccccc2s1 | 100% | 99.3% | 73.3% | 111% | 90.5% | 101% | 102% | 103% |  |
| Clc1cccc(Cl)c1C1CSc2ccccc2N=C1c1ccccc1 (stereo not drawn) | 90.2% | 75.5% | 55.3% | 117% |  | 124% | -12.9% (active) | 20.1% | 76.8% |
| CCCCCCCCCCCCCCCCCCSC(=N)N | 97.6% | 65.6% | 43.2% | 65.5% | 79.4% | 84.7% |  | 26.2% | 69.9% |
| OCCNc1ccccc1 | 103% | 108% | 90.9% | 101% | 96.7% | 99.1% | 105% | 101% | 108% |
| O=C(CC(CC(=O)c1ccccc1)c1ccccn1)c1ccccc1 | 106% | 92.6% | 68.6% | 123% |  | 94.2% | 103% | 102% | 97.8% |
| O=C(Nc1ccccc1)c1ccco1 | 99.1% | 109% | 86.1% | 98.9% |  |  | 107% | 93.5% | 107% |
| CC1CC2C3CCC4=CC(=O)CCC4(C)C3CCC2(C)C1(O)C(=O)CO (stereo not drawn) | 99.2% | 102% | 92.2% | 117% |  | 73% | 90.6% | 71.9% | 124% |
| CC(C)C(C)(C)C(=O)C(C)(C)C(C)(C)C | 99.9% | 98.2% | 95.5% | 96.2% | 104% | 83.9% | 107% | 110% | 99.3% |
| CCOC(=O)CNC(=O)Sc1ccc(C(C)(C)C)cc1 | 87.1% | 93.5% | 64.2% | 96% | 100% | 119% |  | 32.5% | 101% |
| CSc1nsc(N)n1 | 94.2% | 96% | 82.3% | 101% |  | 87.5% | 108% | 97.9% | 107% |
| CC(C)N1CC(=O)N2CSCC2C1=O (stereo not drawn) | 115% | 107% | 96.5% | 109% | 100% | 123% |  | 111% | 109% |
| CCOC(=O)Nc1nccs1 | 111% | 97.8% | 88.1% | 104% | 103% | 99.9% |  | 110% | 104% |
| CCOC(=O)C(CCC#N)(CCC#N)C(=O)OCC | 112% | 105% | 95.2% | 102% | 102% |  | 94.7% | 97.3% | 109% |
| CCCNS(=O)(=O)c1ccc(Cl)cc1 | 106% | 103% | 89.9% | 106% | 93.8% | 98.9% | 100% | 113% | 102% |
| OCCOc1ccc(-c2cc(-c3ccccn3)nc(-c3ccccn3)c2)cc1 | 37.6% | 11.7% | -14.5% (active) | 28% | 3.07% (active) |  | 3.02% (active) | -6.16% (active) | 3.04% (active) |
| CC(CO)(CO)C(=O)O | 108% | 105% | 98.6% | 103% | 99% | 85.3% | 93.5% | 108% | 103% |
| CC(=O)NC(O)C(Cl)Cl (stereo not drawn) | 100% | 110% | 92.8% | 97.3% |  | 94.3% |  | 104% | 105% |
| CCOC(=O)c1ccc(Nc2sc(C(=O)c3ccc(Br)cc3)c(N)c2C#N)cc1 | 21.7% | 43.9% | 25.6% | 42.4% | 10.7% | -8.46% (active) | 12.8% | 33.5% |  |
| ON1CCCC1 | 106% | 102% | 95.5% | 94% | 92.9% | 97.5% |  | 81% | 109% |
| COC1OC(C(COC(C)=O)OC(C)=O)C(OC(C)=O)C(OC(C)=O)C1OC(C)=O (stereo not drawn) | 113% | 107% | 83.8% | 107% | 96.2% | 125% | 104% | 93.5% | 95.3% |
